# Assay results as given in PubChem BioAssay (NCI).
# Compounds without any hit were thinned out: in the full panel of roughly 83,000, 20% have a hit.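 Treatment: one concentration, 48 hours, 96-well format. Scoring: percent growth, with anything below 10 considered active.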 Values without a mark were called inactive. Activity calls are given as the source filed them.
# Assays:
# Assay in all cases: NCI-60 one-dose screen, 48 h (100 = growth as untreated, 0 = no growth, -100 = all killed)
# Conditions in all cases: 10 µM unless noted
# DU-145 prostate = tested on: DU-145 prostate
# MALME-3M melanoma = tested on: MALME-3M melanoma
# MDA-MB-231 breast = tested on: MDA-MB-231 breast
# RXF 393 renal = tested on: RXF 393 renal
# SF-268 CNS = tested on: SF-268 CNS
# SF-295 CNS = tested on: SF-295 CNS
# SF-539 CNS = tested on: SF-539 CNS
# UACC-257 melanoma = tested on: UACC-257 melanoma
# M14 melanoma = tested on: M14 melanoma
Structure (SMILES),growth (DU-145 prostate),growth (MALME-3M melanoma),growth (MDA-MB-231 breast),growth (RXF 393 renal),growth (SF-268 CNS),growth (SF-295 CNS),growth (SF-539 CNS),growth (UACC-257 melanoma),growth (M14 melanoma)
N#C/C(=C\c1c(-c2ccccc2)[nH]c2ccccc12)C(=O)c1ccc(Cl)cc1,28.3%,37.2%,49.9%,29.2%,51.4%,32.1%,-39.7% (active),68.2%,41%
Cc1nc2ccc(Cl)cn2c1-c1nnc(SCc2ccc([N+](=O)[O-])cc2)o1,67.9%,31.6%,41.4%,-5.38% (active),46.1%,74.6%,20.8%,61.3%,70.3%
COc1cc2c(c(OC)c1OC)-c1ccc(NNC(=S)N(Cc3cccc(C[N+](Cc4cccc(CNC56CC7CC(CC(C7)C5)C6)c4)(Cc4cccc(CNC56CC7CC(CC(C7)C5)C6)c4)Cc4cccc(CN(C(=S)NNc5ccc6c(cc5=O)[C@@H](NC(C)=O)CCc5cc(OC)c(OC)c(OC)c5-6)C56CC7CC(CC(C7)C5)C6)c4)c3)C34CC5CC(CC(C5)C3)C4)c(=O)cc1[C@@H](NC(C)=O)CC2 (some centres not stated),21.3%,-48.1% (active),-26.3% (active),20.2%,18.3%,20.3%,0.867% (active),43.1%,-53.4% (active)
N#Cc1c(-c2cccc([N+](=O)[O-])c2)nc(SCC(=O)c2ccc(Cl)cc2)[nH]c1=O,105%,99.9%,99.3%,102%,97.7%,104%,100%,105%,100%
CC(c1ccccc1)C(C(=O)c1ccccc1)c1ccccc1 (configuration not stated),105%,109%,71.6%,90.6%,94.2%,91.8%,98.1%,105%,89.7%
CC/C(=C\c1ccc(OC)cc1)C(=O)c1ccc(OC)cc1,105%,114%,96.4%,126%,101%,76.5%,96.5%,101%,102%
NS(=O)(=O)c1ccc(CCN2C(=O)C3C(C2=O)C2(Cl)C(Cl)=C(Cl)C3(Cl)C2(Cl)Cl)cc1 (configuration not stated),96.5%,90.5%,92.9%,109%,102%,94%,92.5%,110%,94.5%
O=[N+]([O-])c1ccc(N=Nc2cc(S(=O)(=O)O)c3cccc(S(=O)(=O)O)c3c2O)cc1,132%,84.5%,112%,121%,115%,125%,104%,113%,97.6%
CCOC(=O)C1=C(CCl)NC(=O)NC1c1ccc2c(c1)OCO2 (configuration not stated),36.6%,18.5%,39.4%,39.1%,66.9%,71.1%,16.5%,67.2%,32.3%
Cc1c(C)c([N+](=O)[O-])c(C)c([N+](=O)[O-])c1C,104%,111%,101%,108%,106%,97.6%,107%,105%,108%
COc1ccc(/C=C2\COc3ccc(-c4ccccc4)cc3C2=O)c(OC)c1,102%,91.6%,93%,83%,97.7%,190%,97.3%,82.8%,92.6%
CCNc1nc2ccc(Nc3ccnc4cc(Cl)ccc34)cc2[nH]1,97%,119%,84.7%,68.5%,88.4%,87.3%,85.6%,97.9%,91.9%
CCCCN1C=CCN(CCCC)C1,71.8%,-22.1% (active),75.2%,113%,58%,55.6%,78.6%,10.8%,46%
C#Cc1cccc(NC(=O)c2cccc(NC(=O)CCl)c2)c1,4.82% [8.25 µM] (active),-80.3% [8.25 µM] (active),-80.5% [8.25 µM] (active),-20.9% [8.25 µM] (active),8.4% [8.25 µM] (active),21.9% [8.25 µM],-97.1% [8.25 µM] (active),28.1% [8.25 µM],0.864% [8.25 µM] (active)
Cc1ccc(-c2csc(NC(=O)CSc3nc(-c4ccccc4)cc(=O)[nH]3)n2)cc1,103%,94.4%,93.2%,110%,90.2%,87.5%,97.7%,99.9%,105%
COc1ccc(/C=C/c2nc(Nc3ccc(Cl)cc3)c3ccccc3n2)cc1,50.2%,94.6%,38.2%,56.6%,54.3%,72.6%,90.9%,92.2%,34.3%
Cc1nc2sccn2c1-c1nc2sccn2c1/C=C1/C(=O)Nc2ccccc21,48%,50%,44.6%,32.7%,60.9%,-8.95% (active),16.4%,51.8%,34.2%
O=C1C=CC(=O)N1c1cccc(Cl)c1,123%,120%,132%,116%,108%,107%,113%,97.1%,114%
O=C(/C(=C\c1ccc([N+](=O)[O-])cc1)S(=O)Cc1ccc(Cl)cc1)c1ccc(Cl)cc1 (configuration not stated),77.7%,92.7%,76.2%,52.4%,64%,90.5%,99.1%,100%,63.3%
COc1cc2cc(Oc3cccc(NC(=O)Nc4cc(C(F)(F)F)cc(C(F)(F)F)c4)c3)c(C)nc2cc1OC,19.5%,-3.13% (active),-36.1% (active),-24.5% (active),15.3%,-59.2% (active),-40.9% (active),-4.68% (active),9.04% (active)
OCc1cnc2ccccc2c1NC1CCCCCC1,97.7%,102%,81.3%,103%,101%,86.4%,102%,94.5%,91.4%
CC(=O)[C@@H]1CC[C@]2(C(N)=O)CC[C@]3(C)[C@H](CC[C@@H]4[C@@]5(C)CCCNC(C)(C)[C@@H]5CC[C@]43C)[C@@H]12,91.6%,90%,106%,69.5%,80.2%,86.6%,90.1%,94.4%,77.5%
Oc1ccc(C2c3ccccc3Oc3ccccc32)c2cccnc12,31.2%,10.2%,30.2%,5.91% (active),20.2%,13%,10.4%,3.42% (active),-24.5% (active)
CCN(c1ccccc1)S(=O)(=O)c1cc([N+](=O)[O-])ccc1Cl,94%,67.6%,56.3%,40.7%,77.4%,110%,36.2%,64.6%,70.9%
NS(=O)(=O)c1ccc(CCN2C(=O)C=CC2=O)cc1,109%,102%,104%,111%,100%,102%,101%,101%,107%
CC(C)c1ccc(Nc2ccc3c(OCCCN4CCN(C)CC4)cccc3n2)cc1,76.1%,39.2%,51.8%,48.9%,71.8%,38.8%,73.5%,71.9%,-67.6% (active)
COc1ccc(-c2nc3sccn3c2/C=C/C(=O)c2ccc3c(c2)OCO3)cc1,113%,84.6%,76.3%,117%,100%,97.1%,84.6%,95.8%,103%
CC(C)(C)c1cc(C=O)cc(C(C)(C)C)c1O,103%,101%,87.5%,104%,96.6%,112%,102%,102%,101%
